# About 83,000 compounds went through this panel and 20% of them were active in at least one assay; those are over-represented in the sample as a whole.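 For each line, cells grew in 96-well plates with the test compound present at a single concentration for 48 hours.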 Activity calls are given as the source filed them. The calls were made as follows: active = growth percent below 10; inactive = the rest.
# Test system: HL-60(TB) leukemia
# Assay: NCI-60 one-dose screen, 48 h (100 = growth as untreated, 0 = no growth, -100 = all killed)
# Conditions: 10 µM unless noted
row,SMILES,growth
1,CCN(CC)CCN1C(=O)c2c(c(C)c3c(oc4ccc(O)cc43)c2C)C1=O,-6.29% (active)
2,CCN(CC)CCCC(C)NCCCNc1cccc2cccnc12 (stereo not given),-5.92% (active)
3,COc1ccc(-c2nc(SC(C)C)nc(NNC(N)=O)c2C#N)cc1,80.3% (inactive)
4,COc1ccc(NC(=O)/C=C/c2ccc(Cl)c(Cl)c2)cn1,61.5% (inactive)
5,Cc1csc(C#Cc2cncc(O)c2)n1,110% (inactive)
6,COc1ccc(Cn2nc(-c3cc(OC)c(OC)c(OC)c3)c3c2CCc2cnoc2-3)cc1OC,16.3% (inactive)
7,Nc1nc(N)c2c(n1)NC(c1cccc(Nc3ccnc4cc(C(F)(F)F)ccc34)c1)CC(c1ccc(Br)cc1)=N2 (stereo not given),43.1% (inactive)
8,O=C(/C=C/c1ccc2ccccc2c1)Nc1ncc(Cc2ccccc2)s1,94.4% (inactive)
9,CC(=O)c1c(Nc2ccc(F)c(F)c2F)[nH]c2c(F)cc(F)cc2c1=O,-48% (active)
10,Nc1ccc(-c2ccc(N)c(Br)c2)cc1Br,7.99% (active)
11,Oc1ccc(-c2nc(-c3ccc4oc5ccc(-c6[nH]c(-c7ccc(O)cc7)nc6-c6ccccc6)cc5c4c3)c(-c3ccccc3)[nH]2)cc1,39.9% (inactive)
12,Nc1c2c(nc3ccc(Cl)cc13)CC(c1ccc(O)cc1)CC2=O (stereo not given),18.9% (inactive)
13,Nc1n[nH]c2cccc(C#Cc3cccc(C(=O)Nc4ccc(Cl)c(C(F)(F)F)c4)c3)c12,21% (inactive)
14,Fc1ccc2[nH]c3c(NCCCN4CCOCC4)ncnc3c2c1,109% (inactive)
15,O=C(Nc1ccc(Cl)cc1)Nc1ccc(Oc2nncc3ccccc23)cc1,3.65% (active)

# — PubChem BioAssay (NCI)
